# Several values for one entry are separate records, joined by “and”; a condition that tells them apart may be missing. Equal values may be shown once. Inconclusive results are not listed. The source holds several records for some structures; these can differ, active in one and inactive in another. This is one part of the list. Activity calls are given as the source filed them. Unless noted, calls come from the whole dose curve; as a rule, active = well fitted curve in the direction sought with a large enough effect; inconclusive = small, poorly fitted or top-dose-only effect, or another doubt; inactive = no such curve, though single readings can be large; an effect the other way counts as inactive or inconclusive.
# How the values were obtained:
# [1] = target: DNA polymerase eta (Homo sapiens) (UniProt Q9Y253); assay: qHTS for Inhibitors of Polymerase Eta: Confirmatory Assay for Cherry-picked Compounds (AID 720502); conditions: Pol eta primer extension, TAMRA/BHQ fluorescence, 10 min; note: potency is the fitted concentration of half-maximal effect
# Chain of DNA polymerase eta (Homo sapiens) (Q9Y253 whole entry, looked up): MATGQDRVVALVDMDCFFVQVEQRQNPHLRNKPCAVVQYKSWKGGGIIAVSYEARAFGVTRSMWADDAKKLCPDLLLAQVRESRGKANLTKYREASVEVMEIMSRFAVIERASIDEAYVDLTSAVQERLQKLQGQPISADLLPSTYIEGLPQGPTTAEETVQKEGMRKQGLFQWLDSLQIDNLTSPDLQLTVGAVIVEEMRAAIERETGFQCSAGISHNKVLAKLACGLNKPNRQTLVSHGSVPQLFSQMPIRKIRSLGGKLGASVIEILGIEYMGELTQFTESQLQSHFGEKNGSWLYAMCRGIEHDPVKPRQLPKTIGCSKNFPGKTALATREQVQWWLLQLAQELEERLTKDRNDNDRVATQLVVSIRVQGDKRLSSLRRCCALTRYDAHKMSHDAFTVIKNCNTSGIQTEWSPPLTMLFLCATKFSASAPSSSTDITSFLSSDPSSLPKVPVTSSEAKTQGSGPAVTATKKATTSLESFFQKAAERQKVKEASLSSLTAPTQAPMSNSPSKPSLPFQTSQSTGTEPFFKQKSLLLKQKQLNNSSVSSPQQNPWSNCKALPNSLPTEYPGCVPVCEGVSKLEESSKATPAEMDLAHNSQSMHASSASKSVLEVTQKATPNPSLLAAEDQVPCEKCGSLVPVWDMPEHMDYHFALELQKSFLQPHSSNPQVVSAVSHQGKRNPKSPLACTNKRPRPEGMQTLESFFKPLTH
# Outline: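 10 nM Pol eta + cpd, 15 min RT; start w/ 50 nM final primer/TAMRA-reporter/BHQ-2-template substrate; kinetic read 0 and 10 min, ex 525/em 598 nm. Buffer-only wells = negative control.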
# [2] = qHTS Assay for Identifying Gametocytocidal Compounds (AID 743244);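 note: % is set by controls: 0 for no effect and ±100 for the full control effect; actives lower the fluorescent signal which means gametocytes are killed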; conditions: P. falciparum 3D7 stage III-V gametocytes, alamarBlue, 72 h; stronger effect = lower value
# Outline: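 3D7 gametocytes, stages III–V, 20,000/well; cpd 72 h, 37 °C/5% CO2; + alamarBlue 24 h; fluor. Ex 525/Em 598.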
# [3] = qHTS profiling for inhibitors of Plasmodium falciparum (3D7) proliferation (AID 743322);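 note: infected erythrocytes exposed to compound for 72 h before lysis; 100% = DMSO vehicle wells and 0% = 0.29 µM artemisinin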; conditions: P. falciparum 3D7 proliferation; at 28.7 µM (top of the series)
# Outline: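 Parasite DNA was quantified by SYBR Green I fluorescence (ex 485, em 535 nm) after overnight lysis in saponin/Triton buffer at room temperature. Cultures at 0.3% parasitemia and 2.5% hematocrit were first exposed to compound for 72 h at 37 C; signals were normalised to artemisinin (0.29 uM) and vehicle wells.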
# [4] = qHTS profiling for inhibitors of Plasmodium falciparum (DD2) proliferation (AID 743323; call rule not given here); conditions: lower = more inhibition; at 28.7 µM (top of the series)
# Outline: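 1536-well qHTS; infected RBCs 0.3% parasitemia/2.5% Hct final; cpd 72 h 37 C 5% CO2; lysis buffer + SYBR Green I, o/n RT dark; FI 485/535; norm. to 0.29 uM artemisinin and DMSO, plate-stack corrected.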
# [5] = qHTS profiling for inhibitors of Plasmodium falciparum (HB3) proliferation (AID 743324); conditions: Plasmodium falciparum HB3 blood-stage proliferation; at 28.7 µM (top of the series);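 note: 100% = DMSO vehicle wells and 0% = artemisinin-treated control wells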
# Outline: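 SYBR Green fluorescence (485 ex/535 em) of lysed cultures, incubated overnight at room temperature in the dark, quantifies parasite DNA. Infected erythrocytes at 0.3% parasitemia and 2.5% hematocrit were exposed 72 h; values normalized to DMSO and 0.29 uM artemisinin controls.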
# [6] = target: Cytochrome P450 3A4 (Homo sapiens) (UniProt P08684); assay: qHTS Assay for Activators of Cytochrome P450 3A4 (AID 885); conditions: recombinant CYP3A4, Luciferin-PPXE luminescence, 60 min; series mostly up to 57.1 µM; note: nearly all actives have a fitted effect of over 65% in size
# Chain of Cytochrome P450 3A4 (Homo sapiens) (P08684 whole entry, looked up): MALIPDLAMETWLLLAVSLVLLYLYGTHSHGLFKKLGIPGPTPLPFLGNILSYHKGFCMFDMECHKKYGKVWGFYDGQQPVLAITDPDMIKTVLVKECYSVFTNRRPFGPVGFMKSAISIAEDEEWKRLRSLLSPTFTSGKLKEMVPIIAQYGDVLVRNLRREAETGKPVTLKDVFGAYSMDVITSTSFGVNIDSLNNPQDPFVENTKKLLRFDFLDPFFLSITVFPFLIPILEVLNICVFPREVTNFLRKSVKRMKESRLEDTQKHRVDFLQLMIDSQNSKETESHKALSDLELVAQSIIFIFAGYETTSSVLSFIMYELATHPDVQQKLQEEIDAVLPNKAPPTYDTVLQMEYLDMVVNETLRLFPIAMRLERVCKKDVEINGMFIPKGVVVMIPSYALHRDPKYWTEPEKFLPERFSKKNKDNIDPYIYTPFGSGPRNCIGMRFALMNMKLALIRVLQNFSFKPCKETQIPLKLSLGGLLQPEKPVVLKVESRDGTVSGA
# Outline: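 Activators are scored by enhanced luminescence from CYP3A4 conversion of luciferin-PPXE (25uM, equal to KM) to luciferin, after 60 min at RT with an NADPH-regenerating system.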
# [7] = target: Cytochrome P450 2D6 (Homo sapiens) (UniProt P10635); assay: qHTS Assay for Inhibitors and Substrates of Cytochrome P450 2D6 (AID 891); conditions: recombinant CYP2D6, luciferin-ME EGE luminescence; series mostly up to 11.4 µM;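 note: luciferin methyl ether substrate demethylated by CYP2D6 with NADPH regeneration; % is set by controls: 0 for no effect and ±100 for the full control effect; nearly all actives have a fitted effect of over 60% in size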
# Chain of Cytochrome P450 2D6 (Homo sapiens) (P10635 whole entry, looked up): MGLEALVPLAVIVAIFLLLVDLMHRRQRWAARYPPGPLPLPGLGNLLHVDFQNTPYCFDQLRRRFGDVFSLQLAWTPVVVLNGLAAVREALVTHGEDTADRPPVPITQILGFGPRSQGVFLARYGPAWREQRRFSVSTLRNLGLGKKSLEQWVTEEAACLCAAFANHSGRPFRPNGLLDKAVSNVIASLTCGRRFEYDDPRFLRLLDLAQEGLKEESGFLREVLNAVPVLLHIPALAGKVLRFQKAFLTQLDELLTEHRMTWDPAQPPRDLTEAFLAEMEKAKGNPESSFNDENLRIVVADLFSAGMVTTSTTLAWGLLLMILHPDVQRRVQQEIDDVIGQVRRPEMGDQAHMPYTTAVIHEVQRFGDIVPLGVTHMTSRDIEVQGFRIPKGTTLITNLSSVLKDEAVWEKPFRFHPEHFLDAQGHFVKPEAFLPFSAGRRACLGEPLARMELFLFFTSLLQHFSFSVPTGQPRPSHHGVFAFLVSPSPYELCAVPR
# Outline: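 Luminescent read-out of luciferin formed by 5 nM human CYP2D6 demethylating 30 uM Luciferin-ME EGE (Km level) over 60 min at room temperature after NADPH regeneration addition. Data normalized to full inhibition by 1.43 uM quinidine.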
# [8] = target: Cytochrome P450 2C19 (Homo sapiens) (UniProt P33261); assay: qHTS Assay for Inhibitors and Substrates of Cytochrome P450 2C19 (AID 899); conditions: recombinant CYP2C19, luciferin-H EGE luminescence; series mostly up to 11.4 µM; note: nearly all actives have a fitted effect of over 60% in size; note: potency is the fitted concentration of half-maximal effect
# Chain of Cytochrome P450 2C19 (Homo sapiens) (P33261 whole entry, looked up): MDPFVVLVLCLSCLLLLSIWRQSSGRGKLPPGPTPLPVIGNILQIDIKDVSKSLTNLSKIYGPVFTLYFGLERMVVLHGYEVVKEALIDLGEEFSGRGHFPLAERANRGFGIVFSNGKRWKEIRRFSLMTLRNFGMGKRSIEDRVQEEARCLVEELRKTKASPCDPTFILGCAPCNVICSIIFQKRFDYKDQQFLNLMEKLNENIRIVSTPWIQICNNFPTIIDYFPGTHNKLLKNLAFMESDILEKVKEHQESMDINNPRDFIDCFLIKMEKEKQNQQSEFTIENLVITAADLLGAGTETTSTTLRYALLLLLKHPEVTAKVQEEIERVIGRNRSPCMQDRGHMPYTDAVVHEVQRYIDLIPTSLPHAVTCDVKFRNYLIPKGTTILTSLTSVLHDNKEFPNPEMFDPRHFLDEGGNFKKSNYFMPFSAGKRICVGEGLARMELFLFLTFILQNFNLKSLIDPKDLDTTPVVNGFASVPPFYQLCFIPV
# Outline: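 Human CYP2C19 (5nM) with Luciferin-H EGE at 10uM (its KM) in 50mM KPO4 was preincubated with compound for 10 min at 37C. NADPH regeneration started a 60 min 37C reaction. Luciferin was read by luminescence, normalized to 57uM ketoconazole.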
# [9] = target: Cytochrome P450 2C9 (Homo sapiens) (UniProt P11712); assay: qHTS Assay for Inhibitors and Substrates of Cytochrome P450 2C9 (AID 883); conditions: recombinant CYP2C9, luciferin-H luminescence, 60 min; series mostly up to 11.4 µM; note: nearly all actives have a fitted effect of over 60% in size; note: potency is the fitted concentration of half-maximal effect; for activity change, negative = inhibition: % is set by controls: 0 for no effect and ±100 for the full control effect
# Chain of Cytochrome P450 2C9 (Homo sapiens) (P11712 whole entry, looked up): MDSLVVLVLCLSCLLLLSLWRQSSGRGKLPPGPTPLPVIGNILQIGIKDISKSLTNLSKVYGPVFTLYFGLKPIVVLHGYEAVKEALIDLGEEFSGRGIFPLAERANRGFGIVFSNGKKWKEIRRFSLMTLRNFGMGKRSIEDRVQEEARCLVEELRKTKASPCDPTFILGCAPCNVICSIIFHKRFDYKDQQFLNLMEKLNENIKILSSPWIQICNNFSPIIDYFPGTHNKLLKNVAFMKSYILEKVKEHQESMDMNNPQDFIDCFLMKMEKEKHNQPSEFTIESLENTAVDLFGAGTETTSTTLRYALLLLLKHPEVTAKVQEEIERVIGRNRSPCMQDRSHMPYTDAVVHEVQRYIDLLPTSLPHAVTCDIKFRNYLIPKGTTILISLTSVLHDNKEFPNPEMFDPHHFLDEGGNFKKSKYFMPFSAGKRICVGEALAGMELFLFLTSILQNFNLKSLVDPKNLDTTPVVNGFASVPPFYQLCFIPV
# Outline: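 Human CYP2C9 (10nM) hydroxylated Luciferin-H (100uM, at its KM) to luciferin in 25mM KPO4. Compound was preincubated 10 min at 37C, then NADPH regeneration started a 60 min reaction at 37C. Luminescence was read after detection reagent, normalized to 57uM sulphaphenazole.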
# [10] = target: Cytochrome P450 3A4 (Homo sapiens) (UniProt P08684); assay: qHTS Assay for Inhibitors and Substrates of Cytochrome P450 3A4 (AID 884); conditions: recombinant CYP3A4, Luciferin-PPXE luminescence; series mostly up to 57.1 µM; note: nearly all actives have a fitted effect of over 50% in size; note: potency is the fitted concentration of half-maximal effect; for activity change, negative = inhibition: % is set by controls: 0 for no effect and ±100 for the full control effect
# Outline: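 Luminescent readout of luciferin produced by CYP3A4 (20 nM) dealkylation of Luciferin-PPXE, 25 uM (its KM). NADPH-driven reaction ran 60 min at RT after 10 min compound preincubation; data scaled to 57 uM ketoconazole as 100% inhibition.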
compound,measurement,setting,value
CCOc1ccccc1/C=c1\sc2nc(-c3ccco3)nn2c1=O,Potency,[1],60.1 µM (active)
CCCCCCCCCCCCCCCC(=O)O[C@@H]1[C@@H](O)[C@@H](O)[C@@H]([C@H](NC(=O)[C@@H]2C[C@@H](CCC)CN2C)[C@H](C)Cl)O[C@@H]1SC,max response,[2],-16.5% (inactive)
O=C([C@H](Cc1ccc(OS(=O)(=O)c2ccccn2)cc1)NS(=O)(=O)c1ccccn1)N1CCN(c2ccccc2)CC1,remaining parasite growth % (stronger effect = lower value),[3],49.4%
same,"activity, percent of control",[4],24.7%
same,"remaining proliferation (% of control), lower = more inhibition",[5],18.6%
COC(=O)[C@H](Cc1ccc(O[S+](=O)([O-])c2cccc3cnccc23)cc1)N[S+](=O)([O-])c1ccc2cnccc2c1,remaining parasite growth % (stronger effect = lower value),[3],13.9%
same,"activity, percent of control",[4],29.2%
same,"remaining proliferation (% of control), lower = more inhibition",[5],6.01%
O=C([C@H](Cc1ccc(O[S+](=O)([O-])c2cccc3cccnc23)cc1)N[S+](=O)([O-])c1ccccn1)N1CCN(c2ccccc2)CC1,remaining parasite growth % (stronger effect = lower value),[3],-1.21%
same,"activity, percent of control",[4],2.43%
same,"remaining proliferation (% of control), lower = more inhibition",[5],-0.011%
C=C(C)C(=O)OCC1CN2C(CCC(C)C2c2ccc(Br)cc2)C(=O)O1 (stereo unspecified),"activity change, positive = activation",[6],-55% [at 11.4 µM] (inactive) and -73.8% [at 11.4 µM] (inactive)
same,Potency,[7],inactive
same,Potency,[8],inactive
COC(=O)C1=C(C)N(Cc2ccccc2)C2=C(C(C)=O)C(c3ccccc3)[C@@](O)(C(=O)OC)C(=O)N2C1c1ccccc1 (stereo partly specified),"activity change, positive = activation",[6],-79.4% [at 11.4 µM] (inactive)
same,Potency,[7],inactive
C=CCCC/C=C(/C)C(OCc1ccc(OC)cc1)C(CC/C=C(\C)C(N)=O)OC (stereo unspecified),Potency,[9],inactive
same,Potency,[10],3.98 µM (active)
same,"activity change, positive = activation",[6],-96.8% [at 11.4 µM] (inactive)
Cc1ccc(S(=O)(=O)N[C@H]2COC(=O)C/C=C\[C@@H](C)COC(=O)C/C=C\[C@@H]2C)cc1,Potency,[9],inactive
same,Potency,[10],3.16 µM (active)
same,"activity change, positive = activation",[6],-68.8% [at 11.4 µM] (inactive)
CC(C)(C)c1ccc(OC2C=CC(C#Cc3ccccc3)OC2CO)cc1 (stereo unspecified),Potency,[9],inactive
same,Potency,[10],3.16 µM (active)
same,"activity change, positive = activation",[6],-73.2% [at 11.4 µM] (inactive)
same,Potency,[7],inactive
same,Potency,[8],inactive
CC(=O)OCC1OC(C#Cc2ccc(F)cc2F)C=CC1OC(C)=O (stereo unspecified),Potency,[9],5.01 µM (active)
same,Potency,[10],3.16 µM (active)
same,"activity change, positive = activation",[6],-91.4% [at 11.4 µM] (inactive)
COC(=O)NC(c1cccc(C)c1)[C@]1(C(C)=O)CCOC1=O (stereo partly specified),Potency,[9],3.16 µM (active)
same,Potency,[10],0.0316 µM (active)
same,"activity change, positive = activation",[6],-88.5% [at 11.4 µM] (inactive)
same,Potency,[7],inactive
same,Potency,[8],0.0398 µM (active)
C#CCC(C(=O)OC)(C(=O)OC)C(C[N+](=O)[O-])c1ccccc1 (stereo unspecified),Potency,[9],inactive
same,Potency,[10],3.16 µM (active)
same,"activity change, positive = activation",[6],-77% [at 11.4 µM] (inactive)
same,Potency,[7],inactive
same,Potency,[8],inactive
CC(=O)OCC1OC(C#Cc2ccccc2Cl)C=CC1OC(C)=O (stereo unspecified),Potency,[9],inactive
same,Potency,[10],3.98 µM (active)
same,"activity change, positive = activation",[6],-76.5% [at 11.4 µM] (inactive)
same,Potency,[7],inactive
same,Potency,[8],3.16 µM (active)
COc1ccc(OCC2CN3C(CCC(C)C3c3ccc(Br)cc3)C(=O)O2)cc1 (stereo unspecified),Potency,[9],inactive
same,Potency,[10],3.98 µM (active)
same,"activity change, positive = activation",[6],-46.6% [at 11.4 µM] (inactive) and -70% [at 11.4 µM] (inactive)
same,Potency,[7],inactive
COc1ccc(C#CC2C=CC(OC(C)=O)C(COC(C)=O)O2)cc1 (stereo unspecified),Potency,[9],inactive
same,Potency,[10],2.51 µM (active)
same,"activity change, negative = inhibition",[10],-3.53% [at 11.4 µM] (inactive)
same,"activity change, positive = activation",[6],-88.8% [at 11.4 µM] (inactive)
same,Potency,[7],inactive
same,Potency,[8],inactive
C/C(CCN1CCCCc2nc(C)c(C)cc21)=N\O[C@@H](C)c1cc(-c2c(C)cc(C)cc2C)no1,Potency,[9],2.51 µM (active)
same,Potency,[10],3.98 µM (active)
same,"activity change, positive = activation",[6],-65.9% [at 11.4 µM] (inactive)
C=CCOC(=O)C(C(C)=O)C(NC(=O)OC)c1cccs1 (stereo unspecified),Potency,[9],inactive
same,Potency,[10],3.16 µM (active)
same,"activity change, positive = activation",[6],-101% [at 11.4 µM] (inactive)
same,Potency,[7],inactive
same,Potency,[8],0.398 µM (active)
COC(=O)C1=C(C)N(Cc2ccccc2)C2=C3C(=O)N(C)C(=O)C3[C@@](O)(C(=O)OC)C(=O)N2C1c1ccccc1 (stereo partly specified),Potency,[9],inactive
same,"activity change, negative = inhibition",[10],-21.3% [at 11.4 µM] (inactive)
same,"activity change, positive = activation",[6],-32.3% [at 11.4 µM] (inactive)
same,Potency,[7],inactive
CCCNC(=O)OC[C@@H]1O[C@H](CCO/N=C(\C)CCN2CCc3nc(-c4ccccc4)c(-c4ccccc4)cc3C2)C=C[C@@H]1Oc1ccc(OC)cc1,Potency,[9],2 µM (active)
same,Potency,[10],3.16 µM (active)
same,"activity change, positive = activation",[6],-74.2% [at 11.4 µM] (inactive)
CO/N=C\c1ccc(C(=O)N2[C@H](c3ccc(C)cc3)[C@@H](C)CC[C@H]2C(=O)OC)cc1,Potency,[9],2.51 µM (active)
same,Potency,[10],3.16 µM (active)
same,"activity change, positive = activation",[6],-64.1% [at 11.4 µM] (inactive)
COC(=O)C1=C(C)N(Cc2ccccc2)[C@]23O[C@](C(=O)OC)(C(=O)N2C1c1ccccc1)C1CCOC(=O)C13 (stereo partly specified),Potency,[9],inactive
same,Potency,[10],2.51 µM (active)
same,"activity change, positive = activation",[6],-70.4% [at 11.4 µM] (inactive)
same,Potency,[7],inactive
same,Potency,[8],inactive
CC(=O)c1ccc(C2C=CC(Oc3ccc(F)cc3C)C(CO)O2)cc1 (stereo unspecified),Potency,[9],inactive
same,Potency,[10],3.16 µM (active)
same,"activity change, positive = activation",[6],-76.9% [at 11.4 µM] (inactive)
same,Potency,[7],inactive
COc1ccc(OC2C=CC(C#Cc3ccccc3)OC2CO)cc1 (stereo unspecified),Potency,[9],inactive
same,Potency,[10],3.98 µM (active)
same,"activity change, positive = activation",[6],-79.3% [at 11.4 µM] (inactive)
same,Potency,[7],inactive

# Reference: PubChem BioAssay (NCATS)
